Here are results for 54 compounds from PubChem BioAssay AID449768 (Vanderbilt High Throughput Screening Facility, 2010).

Screen size: about 110,000 compounds; about 1,400 (1.3%) were called active.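 The calls were made as follows: active = Z score or B-score, a plate-position-corrected score, falls beyond the plate's 99.7% confidence bounds, in either direction; inactive = both scores lie inside the 99.7% bounds.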 Shown is part of a subset that was picked to be rich in actives.

The test deals with Sodium-dependent dopamine transporter (Homo sapiens) (UniProt Q01959). Kind of test: modulators of human DAT uptake with cocaine – cell-based, LLC-PK1 hDAT, [14C]-dopamine uptake, MLSMR, cocaine antagonist project, primary screen (AID 449768).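 Also: scored against the spread of the other compound wells on the same plate.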 The conditions noted are these: LLC-PK1 hDAT cells, [14C]-dopamine uptake with cocaine IC80; at 10 µM; actives deviate in either direction.
Sequence of Sodium-dependent dopamine transporter (Homo sapiens) (Q01959 whole entry, looked up): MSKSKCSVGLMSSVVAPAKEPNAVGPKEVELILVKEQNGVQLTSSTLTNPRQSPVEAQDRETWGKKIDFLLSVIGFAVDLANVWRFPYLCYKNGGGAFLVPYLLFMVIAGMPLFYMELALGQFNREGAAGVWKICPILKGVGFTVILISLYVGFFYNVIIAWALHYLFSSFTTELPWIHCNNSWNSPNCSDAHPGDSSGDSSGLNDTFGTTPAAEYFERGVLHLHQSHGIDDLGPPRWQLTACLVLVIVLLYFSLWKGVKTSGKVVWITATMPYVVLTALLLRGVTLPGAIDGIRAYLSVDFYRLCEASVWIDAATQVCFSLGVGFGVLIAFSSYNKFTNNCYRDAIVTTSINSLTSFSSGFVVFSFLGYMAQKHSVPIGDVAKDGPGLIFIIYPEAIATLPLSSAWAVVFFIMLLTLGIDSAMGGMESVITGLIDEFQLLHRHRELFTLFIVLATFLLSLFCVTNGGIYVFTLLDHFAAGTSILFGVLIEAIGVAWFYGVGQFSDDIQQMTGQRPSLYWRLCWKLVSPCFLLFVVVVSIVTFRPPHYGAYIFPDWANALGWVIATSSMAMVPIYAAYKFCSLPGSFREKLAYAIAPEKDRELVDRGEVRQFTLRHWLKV
Turning to `CCOC(=O)c1[nH]c2ccc(OC)cc2c1NC(=O)N1CCOCC1`, the B-score is 2.03 (inactive).
For `COC(=O)C1=C(C)Nc2ncnn2C1c1cccnc1` (centres undefined), the B-score is 0.0386 (inactive).
The figure for `CCc1ccc(NC(=O)CSc2nc3ccccc3c(=O)n2CCN2CCOCC2)cc1` is 0.477 (inactive); for `Cc1ccc(-n2c(C)cc(/C=C(\C#N)C(=O)NCC3CCCO3)c2C)cc1` (centres undefined) it is 3.1 (active).
On to `COC(=O)COc1cccc2c(=O)n(CC(=O)NCCc3ccc(OC)c(OC)c3)ccc12`, for which the B-score is -1.43 (inactive).
For `CCOC(=O)C1=C(C)NC(C)=C(C(=O)OCC)C1c1ccccn1`, the B-score was -1.62 (inactive).
Next, `O=C(Cn1nnc(-c2ccccc2)n1)NCc1ccc2c(c1)OCO2`: 0.156 (inactive); `C/C=C(/C)C(=O)Nc1cccc(C2=NOC3(C2)C[C@@H](C(N)=O)N(C(=O)C2(C)CC2)C3)c1` (some centres undefined): -0.445 (inactive).
The figure for `CCCc1nc2ccccc2c(C(=O)OCc2nnc(-c3cc(OC)c(OC)c(OC)c3)o2)c1CC` is 0.135 (inactive); for `CCCCN1C(=S)NC[C@@H]1C(C)CC` (some centres undefined) it is -0.761 (inactive); for `CN1CCN(C(CNS(=O)(=O)c2cccs2)c2cccnc2)CC1` (centres undefined) it is -0.00301 (inactive).
The figure for `CCCCCC(=O)Nc1ccc2oc(-c3ccncc3)nc2c1` is 1.15 (inactive).
Turning to `CC(C)=CCc1c(O)c(CC=C(C)C)c2occ(-c3ccc(O)cc3)c(=O)c2c1O`, the B-score was 1.79 (inactive).
The figure for `C[C@@H]1NC(=O)c2cc([N+](=O)[O-])cc(F)c2NCCC[C@@H](C(N)=O)NC(=O)[C@H](CC(N)=O)NC1=O` is -0.649 (inactive).
On to `CC(Sc1nc2c([nH]c3ccccc32)c(=O)n1C)c1ccccc1` (centres undefined), for which the B-score is 0.73 (inactive).
The figure for `Cc1ccc(S(=O)(=O)Oc2ccc(/C=N/NC(=O)c3c(Cl)cnn3C)cc2)cc1` is -7.83 (active); for `CC1=C(N2CCN(c3ncccn3)CC2)CCC1=O` it is 0.343 (inactive).
The figure for `CNC(=O)CN1C(=O)c2ccccc2S1(=O)=O` is -0.143 (inactive).
Regarding `COc1ccc(NC(=O)ON=C2c3ccccc3-c3ccccc32)cc1`, the B-score was 3.84 (active).
Next, `COc1ccc2c(c1)CCNC2Cc1ccc(OC)c(O)c1` (centres undefined): -0.654 (inactive); `OCC[C@H]1C[C@H](O)[C@@H](O)[C@]2(CCCCO2)O1`: -1.31 (inactive).
Next, `Cc1cc(C)cc(NC(=S)NCCc2c[nH]c3ccccc23)c1`: 2.31 (inactive); `CCOC(=O)C1=C(C)Nc2sc(C(=O)c3ccc(Br)cc3)c(N)c2C1c1ccc(C(=O)OC)cc1` (centres undefined): 2.41 (active).
As to `O=C(Nc1cccc2ccccc12)N1CCN(Cc2ccc3c(c2)OCO3)CC1`, the B-score was 0.465 (inactive).
`C=C1CCN([C@@H](Cc2ccccc2)C(=O)N2CCOCC2)S(=O)(=O)c2ccccc21`: the B-score is -0.0232 (inactive).
`O=C(CC(O)(C(F)(F)F)C(F)(F)F)Nc1ccc(Cl)c(Cl)c1`: the B-score was -6.33 (active).
On to `COc1ccc2nc(NC(=O)c3ccc(Br)s3)sc2c1`, for which the B-score was -2.65 (active).
On to `O=C(NCCC1=CCCCC1)C1CCN(Cc2cnn(-c3ccccc3)c2-n2cccc2)CC1`, for which the B-score was 3.85 (active).
As to `CC[C@H](C)[C@@H](C(=O)N1CCNCC1)n1cc([C@@H](N)Cc2ccc(O)cc2)nn1`, the B-score is 0.00778 (inactive).
The figure for `COC(C[C@H](O)CC(=O)[C@@H](C)OCc1ccccc1)OC` is -0.99 (inactive); for `CC(=O)NC(Cc1ccc(F)cc1)C(=O)O` (centres undefined) it is -0.111 (inactive).
Next, `CC[C@@H](C)[C@@H](C(=O)N1CCN(C(=O)OC(C)(C)C)CC1)n1cc(CCC(=O)O)nn1`: -0.83 (inactive); `Cc1ccc(/C=N/NC(=O)C(NC(=O)c2ccccc2)c2n[nH]c(=O)c3ccccc23)cc1` (centres undefined): 5.41 (active).
The figure for `CC/C=C/C(=O)N1CC2(CC(c3cccc(NC(=O)CC)c3)=NO2)C[C@H]1C(N)=O` (some centres undefined) is 0.271 (inactive).
Turning to `CCCOc1ccccc1C1CC(=O)Nc2cc3c(cc21)OCO3` (centres undefined), the B-score was -1.06 (inactive).
Regarding `CCC(=O)Nc1cccc(C2=NOC3(C2)C[C@@H](C(N)=O)N(C(=O)c2cc([N+](=O)[O-])cc([N+](=O)[O-])c2C)C3)c1` (some centres undefined), the B-score was -0.0284 (inactive).
Next, `O=S(=O)(c1cccc(S(=O)(=O)N2CCC(n3nnc4ccccc43)CC2)c1)N1CCCCC1`: 0.575 (inactive); `C#CCOCCOCCOCCNc1nc(N2CCN(C(=O)[C@H](CCC(=O)O)n3cc(C(N)CO)nn3)CC2)nc(N2CCN(C(=O)[C@H](CCCCN)n3cc(C(N)[C@H](C)CC)nn3)CC2)n1` (some centres undefined): -0.0414 (inactive); `Cc1ccc(OCC(=O)Nc2ccc(-c3nc4ncccc4o3)cc2)cc1`: -8.77 (active).
The figure for `Cc1cc(C)n(-c2ccc(Cl)c(C(=O)O)n2)n1` is -1.42 (inactive); for `CC(=O)Nc1ccc(NC(=O)CSCc2cnn(-c3ccccc3)c2-n2cccc2)cc1` it is 0.28 (inactive); for `C=CCOC(=O)C1=C[C@H](c2ccc(Br)cc2)C[C@H](OCCCCO)O1` it is -0.239 (inactive).
With `Fc1ccc(-c2ccc(-c3nn4c(-c5ccco5)nnc4s3)o2)cc1`, the B-score was -8.2 (active).
On to `COC(=O)c1sc(NC(=O)c2ccc(OC)cc2OC)nc1C`, for which the B-score is -0.655 (inactive).
The figure for `CCCCN1C(N)=NC[C@@H]1CC1CCCCC1` is -1.39 (inactive); for `c1ccc2[nH]c(-c3nc4ccccc4[nH]3)nc2c1` it is 0.0135 (inactive).
Consider `COC(=O)Nc1c(C)n(C)n(-c2ccccc2)c1=O`, for which the B-score is 0.348 (inactive).
The figure for `COc1ccc(N2C(=O)C3CCCN3C2c2cc(OC)c(OC)cc2OC)cc1` (centres undefined) is -1.27 (inactive); for `COCOc1cc(O)c(C(=O)/C=C/c2ccc(OCOC)c(OCOC)c2)c(OCOC)c1` it is -0.154 (inactive); for `CCOc1cc(-c2noc(CCC(=O)N3CCOCC3)n2)ccc1OC` it is 2.65 (active).
In the case of `COC(C[C@@H]1O[C@@H]1C(=O)[C@@H](C)OCc1ccccc1)OC`, the B-score is -1.68 (inactive).
For the compound `COC(=O)c1ccc(C(=O)OC)c(NC(=S)N2CCCCC2)c1`, the B-score was 0.301 (inactive).
`COC(C[C@@H](O)[C@H](C)[C@H](O)COCc1ccccc1)OC`: the B-score was -0.281 (inactive).
Next, `CC(C)(C)CN1C(=O)C(=O)NC[C@H]1Cc1cccc2ccccc12`: 1.91 (inactive).
